Assay outcomes from PubChem BioAssay.
Shown are actives, neighbours in structure and some others; about 21% of the full set was active somewhere.
NS1 function inh: inhibitors of influenza NS1 protein function; Potency, µM (series often up to 46.1 µM); hit rate 0.4% among 270,000; AID 2326; calls by dose curve; also: actives are rising curves; nearly all actives have a fitted effect of over 50% in size
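Growth recovery, yeast-based: influenza A NS1 expressed in S. cerevisiae causes slow growth, and suppressors are detected by OD600. The parent strain without NS1 is used as positive control.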
Shiga inhibitor: inhibitors of Shiga toxin in Vero cells. AID 2315. hit rate 9.2% among 290,000. Vero cells, Shiga toxin protein synthesis inhibition reporter. inhibition, % at 38.7 µM; in the data active = inhibition mostly above about 28%, no sharp cut-off; inactive = mostly below about 43%
Pf growth 96h: P. falciparum growth inhibition at 96 hours. P. falciparum luciferase reporter growth, 96 h. Potency, µM (highest dose often 28.7 µM), usual class: inhibitors. hit rate 6.9% among 320,000
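Infected RBCs, 2% Hct / 0.05% parasitemia final; luciferase-reporter P. falciparum; cpd 96 h, 37 C, 5% CO2; luciferase detection reagent; luminescence.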
Cycloheximide cs: affects cycloheximide protein synthesis inhibition readout, counter-screen. cell reporter, cycloheximide protein synthesis inhibition counterscreen. max response, %. hit rate 12% among 300,000; in the data active = max response mostly above about 13%, no sharp cut-off; inactive = mostly below about 14%; also: read at 38.3 µM for the half of the compounds with a filed dose
Pf growth 48h: P. falciparum growth inhibition at 48 hours (one generation). P. falciparum luciferase growth in erythrocytes, 48 h. Potency, µM (series often up to 28.7 µM), hits mostly inhibitors. hit rate 5.9% among 310,000. AID 504832
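Firefly luciferase activity from engineered P. falciparum reports growth; inhibitors lower the luminescent signal. Cultures contained 2% hematocrit erythrocytes at 0.1% final parasitemia.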
A number is an active result; - = inactive; ? = inconclusive; . = no result shown; [ ] = another dose, or the depositor's remark. Unless noted, calls follow the shape of the dose curve; as a rule, active = well fitted inhibition curve with a large enough effect; inconclusive = small, poorly fitted or top-dose-only effect, or another doubt; inactive = no such curve, though single readings can be large or run the other way.

SMILES	NS1 function inh	Shiga inhibitor	Pf growth 96h	Cycloheximide cs	Pf growth 48h
CCOC(=O)C1Nc2ccc(Br)cc2C2C=CCC12 (centres undefined)	-	-	13.1µM	-	?
O=C(O)CCn1c(-c2ccccn2)nc2ccccc21	-	-	?	10.8	-
CC1CCCC(C)N1CCCNC(=O)Cn1ncc2c3ccccc3n(C)c2c1=O (centres undefined)	-	-	?	-	-
Cc1nn(CCCC(=O)NCc2ccc(F)cc2)c(=O)c2nccn12	-	-	-	-	-
S=C(S)N1CCNCC1	.	.	-	.	-
COc1ccccc1-c1noc(-c2ccccc2C(=O)Nc2cccnc2)n1	-	-	.	-	-
CC(C)(C)OC(=O)N1Cc2[nH]c3ccccc3c2C[C@@H]1C(=O)O	.	.	-	.	-
CCN(CCCNc1ncnc2nc[nH]c12)c1cccc(C)c1	-	-	-	-	-
CCOC(=O)N1CCN(C(=O)c2ccc3c(c2)N(Cc2cc(C)ccc2C)C(=O)c2ccccc2S3=O)CC1 (centres undefined)	-	-	-	-	?
COc1ccc(N2CCN(C(=O)COC(=O)CCc3ccccc3)CC2)cc1	.	.	-	.	-
Cc1ccc(Nc2ncccc2C(N)=O)cc1[N+](=O)[O-]	-	50.0	-	39.0	-
COc1ccc(N=Cc2c(O)ccc3ccccc23)cc1	-	-	-	-	-
O=C(Nc1cccc(O)c1)c1c(O)c2ccccc2[nH]c1=O	?	38.2	-	48.1	-
Cc1nn(-c2ccccc2)c(Cl)c1/C=N/NC(=O)c1ccco1	-	104	?	52	-
CSc1nc2ccc(NC(=O)c3ccc(Cl)s3)cc2s1	-	-	-	-	-
COc1ccc(N(CC(=O)NCCSCc2ccccc2C)S(=O)(=O)c2ccccc2)cc1	-	-	5.2µM	-	?
O=C1C(C=NCc2ccccn2)=C(O)c2ccccc21	-	136	-	59	-
CC(C)CSc1nc(N2CCOCC2)c2c(c1C#N)CC(C)(C)SC2	-	-	?	-	9.28µM
Cc1cc(NS(=O)(=O)c2ccc(NC(=O)c3cc4cc(Br)ccc4oc3=O)cc2)no1	.	-	-	-	-
COc1ccc(/C=C(/CC(=O)NCc2ccc(Cl)cc2)c2nc3ccccc3s2)cc1	-	-	?	19	-
COc1cc(OC)c(NC(=O)C(=O)CC(=O)c2ccc(C)cc2C)cc1Cl	.	-	3.3µM	-	?
Cc1ccc(C2NC(=S)NC3=C2C(=O)CC(C)(C)C3)cc1 (centres undefined)	-	-	-	-	-
O=[N+]([O-])c1ccc(S(=O)(=O)N2CCN(c3ccnc4cc(Cl)ccc34)CC2)cc1	-	-	2.6µM	-	5.2µM
COc1ccccc1CN1CC(C(=O)N2CCC(OC)CC2)CCC1=O (centres undefined)	-	-	?	-	-
O=C(c1ccc(-c2ccc([N+](=O)[O-])cc2Cl)o1)N1CCOCC1	-	57	-	26	-
SMILES	NS1 function inh	Shiga inhibitor	Pf growth 96h	Cycloheximide cs	Pf growth 48h
O=C(Nc1nc2c(s1)CN(Cc1ccccc1)CC2)c1cccc(S(=O)(=O)N2CCc3ccccc32)c1	-	-	8.3µM	-	?
NCCCC[C@H](NC(=O)[C@H](CS)NC(=O)[C@@H](N)Cc1cnc[nH]1)C(=O)N[C@@H](Cc1ccccc1)C(=O)N[C@@H](Cc1c[nH]c2ccccc12)C(=O)N[C@@H](Cc1c[nH]c2ccccc12)C(=O)O	.	-	.	-	.
Cc1ccc(-n2cnc(=O)c3cccnc32)cc1	-	-	-	-	-
CN(C)C(=O)CSc1cccc2cccnc12	-	-	-	12	-
O=C(O)C1CCC1C(=O)Nc1nc(-c2ccc(Cl)s2)cs1 (centres undefined)	-	-	-	-	-
CC(Nc1n[nH]c(=O)[nH]c1=O)C(=O)N/N=C/c1cccs1 (centres undefined)	.	-	-	-	-
Nc1ccc2c(c1)Cc1ccccc1-2	-	64.3	-	34.4	-
O=C(Nc1ccccc1N1CCCCC1)c1ccc(F)c(S(=O)(=O)N2CCOCC2)c1	.	.	?	.	13.1µM
Cc1ccc(NC(=O)CN2CCN(CCN=CC3=C(O)CC(c4ccc(C)cc4)CC3=O)CC2)cc1 (centres undefined)	-	-	-	-	-
Oc1cccc(-c2nc3c4c(ncn3n2)-c2ccccc2CC42CCCC2)c1	-	-	9.3µM	-	12µM
Nc1c(C(=O)Nc2ccc(S(=O)(=O)N3CCCC3)cc2)sc2nc3ccc(OC(F)(F)F)cc3cc12	-	-	-	-	10.4µM
CCCOc1ccc(-c2c(C(=O)N/N=C(\C)COc3ccccc3)nnn2-c2nonc2N)cc1	?	-	-	-	-
CSc1ncc(C(=O)Nc2cccc(Cl)c2)c(C)n1	-	-	-	-	-
CCN(CC)C(=O)C1=C(C)Nc2nnnn2C1c1cccnc1 (centres undefined)	-	-	.	-	-
Oc1[nH]c2ccccc2c1C=Nc1ccc2c(c1)OCO2	-	68	?	65	-
CCCCc1ccc(Nc2nc(N3CCOCC3)nc(N3CCOCC3)n2)cc1	-	-	?	-	?
CCOc1ccc(/C=C/C(=O)c2ccc(-c3ccccc3)cc2)cc1	-	-	-	-	-
COc1ccc(C(=O)NC2CCN(S(=O)(=O)c3ccc(F)cc3)CC2)cc1	-	-	?	-	-
O=C(c1cccc(Oc2ccc([N+](=O)[O-])cc2Cl)c1)N1CCOCC1	-	-	?	-	-
O=C(NCc1ccc(Cl)cc1)c1n[nH]c([N+](=O)[O-])c1Cl	-	61	-	45	?
Cc1ccc(S(=O)(=O)N2CCC(C(=O)Nc3ccc(S(=O)(=O)N4CCCC4)cc3)CC2)cc1	.	.	4.65µM	.	13.1µM
Cc1onc(-c2c(F)cccc2Cl)c1C(=O)N1CCc2ccccc2C1	-	-	?	-	5.86µM
CCc1ccc(OCC(=O)NNC(=O)c2cc(S(=O)(=O)N(C)C)ccc2N2CCCC2)cc1	.	.	-	.	-
O=C(CSc1cccc2cccnc12)N1CCCC1	-	37	-[5.75 µM]	42	-
Cc1ccccc1OCc1nc2c3c(ncn2n1)-c1ccccc1CC31CCCC1	-	-	5.2µM	-	?
SMILES	NS1 function inh	Shiga inhibitor	Pf growth 96h	Cycloheximide cs	Pf growth 48h
CCCC1c2ccc(C)n2CCN1C(=O)Nc1ccccc1Cl (centres undefined)	-	73.6	2.62µM	26.2	?
COc1cccc(-c2cc(C(=O)NCCCn3ccnc3)no2)c1	-	102.5	?	23.0	-
NCCc1ccc(O)c(O)c1	-	-	?	-	?
Cc1ccc(Cn2nc(C)c(C(=O)NCC(c3ccc(F)cc3)N3CCOCC3)c2Cl)cc1 (centres undefined)	.	.	?	.	10.4µM
CC(=O)NC12CC3CC(C1)CC(C(=O)N1CCN(S(=O)(=O)c4cccc(C(F)(F)F)c4)CC1)(C3)C2	.	.	?	.	13.1µM
c1ccc(CSC2=NNC(c3ccccn3)S2)cc1 (centres undefined)	-	-	?	33.2	2.08µM
COc1cc(-c2noc(-c3ccco3)n2)cc(OC)c1OC	-	80	-	18	-
CCC1c2ccc(C)n2CCN1C(=O)Nc1ccccc1C(=O)OC (centres undefined)	-	-	-	-	5.22µM
O=C(Nc1ccc2oc(-c3ccccc3F)nc2c1)c1ncn[nH]1	-	80	-	52	.
COc1ccc(C(CNC(=O)COc2ccccc2C#N)N2CCOCC2)cc1 (centres undefined)	-	-	-	-	-
Cc1nn(-c2ccccc2)nc1CNC(=O)C1CC1	-	-	-	-	-
